# High-throughput results from PubChem BioAssay.
# Only some compounds are listed: those with a hit (about 12% of all), similar ones and a draw of the others.
# HP1b chromo inh: inhibitors of HP1-beta chromodomain binding to methylated histone tails | AlphaScreen HP1-beta / biotin-H3K9me3 peptide binding | P83916 | Potency, µM (top dose mostly 114 µM), for inactives: at the top dose activity change, negative = inhibition, hits mostly inhibitors | AID 540317 | 0.56% of 390,000 active; further: nearly all actives have a fitted effect of over 70% in size
#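 Compound inhibition of the preformed complex between 50 nM HP1-beta and 50 nM biotinylated H3K9me3 peptide was read by AlphaScreen. Buffer was PBS pH 7.4 with 0.01% Tween-20. Incubations ran 30 min at room temperature, with 10 ug/mL donor/acceptor beads.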
# L3MBTL1 inh: L3MBTL1 (human) inhibition | Q9Y468 | AlphaScreen L3MBTL1–H3K9me1 peptide binding | Potency, µM (series often up to 57.1 µM), for inactives: top-dose activity, negative = inhibition, most hits filed as inhibitors | 0.66% of 230,000 active | AID 485360; further: on the % scale 0 is the no-effect control and ±100 the full control effect; nearly all actives have a fitted effect of over 60% in size
#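 Displacement of a biotinylated histone H3(1-15) peptide monomethylated at Lys9 (75 nM) from L3MBTL1 (50 nM) was measured by AlphaScreen after a 30 min room-temperature compound incubation; cefsulodin titration served as intraplate control.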
# JMJD2A Tudor inh: JMJD2A Tudor domain (human) inhibition | AlphaScreen JMJD2A-Tudor / H3K4me3 peptide binding | Potency, µM (series often up to 114 µM), inactives show at the highest dose activity change, negative = inhibition, actives largely listed as inhibitors | 4.4% of 390,000 active | AID 504339; further: on the % scale 0 is the no-effect control and ±100 the full control effect; nearly all actives have a fitted effect of over 50% in size
# Target sequence (O75164 whole entry, looked up, the tested form may be a part): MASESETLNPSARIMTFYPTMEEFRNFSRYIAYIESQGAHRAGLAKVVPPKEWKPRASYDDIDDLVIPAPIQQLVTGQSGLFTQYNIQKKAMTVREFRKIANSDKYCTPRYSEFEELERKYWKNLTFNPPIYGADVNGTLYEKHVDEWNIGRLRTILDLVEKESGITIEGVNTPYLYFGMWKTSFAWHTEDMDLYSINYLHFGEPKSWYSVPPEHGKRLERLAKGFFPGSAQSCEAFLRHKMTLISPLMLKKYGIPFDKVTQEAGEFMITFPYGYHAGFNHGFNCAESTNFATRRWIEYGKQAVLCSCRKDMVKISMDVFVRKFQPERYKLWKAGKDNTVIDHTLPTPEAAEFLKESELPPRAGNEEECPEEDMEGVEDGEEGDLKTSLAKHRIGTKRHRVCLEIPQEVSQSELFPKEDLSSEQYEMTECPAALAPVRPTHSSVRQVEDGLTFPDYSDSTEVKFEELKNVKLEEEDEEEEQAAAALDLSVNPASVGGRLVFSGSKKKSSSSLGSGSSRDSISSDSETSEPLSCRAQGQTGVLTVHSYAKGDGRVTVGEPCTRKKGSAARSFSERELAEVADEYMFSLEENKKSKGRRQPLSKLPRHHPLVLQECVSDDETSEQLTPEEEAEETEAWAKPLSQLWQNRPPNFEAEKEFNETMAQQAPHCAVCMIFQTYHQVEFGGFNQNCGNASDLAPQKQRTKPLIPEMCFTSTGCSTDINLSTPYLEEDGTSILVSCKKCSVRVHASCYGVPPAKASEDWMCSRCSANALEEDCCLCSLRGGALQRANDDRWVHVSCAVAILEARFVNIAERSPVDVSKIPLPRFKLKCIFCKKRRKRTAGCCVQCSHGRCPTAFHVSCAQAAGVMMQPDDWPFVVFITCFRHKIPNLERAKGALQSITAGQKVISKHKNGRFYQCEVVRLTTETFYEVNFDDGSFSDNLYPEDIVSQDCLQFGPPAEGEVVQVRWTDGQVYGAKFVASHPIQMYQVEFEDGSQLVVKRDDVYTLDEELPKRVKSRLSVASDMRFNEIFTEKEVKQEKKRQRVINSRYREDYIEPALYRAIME
# G9a block: inhibitors of human histone lysine methyltransferase G9a. Potency, µM (top dose mostly 102 µM), for inactives: at the top dose activity, negative = inhibition, usual class: inhibitors. G9a H3K9 monomethylation, AlphaScreen, 2 h. 8.8% of 350,000 active. Q96KQ7; further: on the % scale 0 is the no-effect control and ±100 the full control effect; nearly all actives have a fitted effect of over 75% in size
#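 G9a (20 nM) preincubated 15 min RT with compounds, then 500 nM biotinylated H3K9 peptide and 20 uM SAM added; 2 h RT reaction. Monomethyl-H3K9 product detected by AlphaScreen with anti-H3K9me1 antibody, streptavidin donor and anti-rabbit IgG acceptor beads.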
# BAZ2B inh: BAZ2B (human) inhibition | AID 504333 | AlphaScreen BAZ2B-H3K14Ac peptide displacement | Potency, µM (series often up to 114 µM), without a hit: top-dose activity change, negative = inhibition, actives largely listed as inhibitors | 4.4% of 360,000 active | Q9UIF8; further: on the % scale 0 is the no-effect control and ±100 the full control effect; nearly all actives have a fitted effect of over 60% in size
#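 Protein-peptide AlphaScreen: BAZ2B 50 nM, b-H3K14Ac 50 nM, 1x PBS pH 7.4 + 0.01% Tween-20. Preincubation 30 min RT; cpd 30 min RT (top 110 uM); beads 20 min RT, light-protected.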
# Sfp PPTase inh: blocks B. subtilis Sfp PPTase activity. Potency, µM, for the others: largest response in the series, negative = inhibition, usual class: inhibitors. Biochemical Sfp PPTase activity, qHTS. Q9F4F7. 3.5% of 310,000 active. AID 1490;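 further: the enzyme is Sfp with the accession as filed and its product quenches rhodamine fluorescence; 0% = enzyme reaction without inhibitor and -100% = no enzyme wells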
#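 Compounds were incubated with enzyme (final 15 nM) for 15 min at room temperature before substrate addition started the reaction. Fluorescence at 525 nm excitation, 598 nm emission was recorded immediately and after 30 minutes.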
# * hit, by the source's call; ? = inconclusive; . = no result given; [ ] = remark or other dose. The call rests on the fitted dose curve; in most records, active means well fitted curve in the direction sought with a large enough effect; inconclusive means small, poorly fitted or top-dose-only effect, or another doubt; inactive means no such curve, though single readings can be large; an effect the other way counts as inactive or inconclusive. Potency means the concentration at half of the fitted maximal effect.
SMILES,HP1b chromo inh,L3MBTL1 inh,JMJD2A Tudor inh,G9a block,BAZ2B inh,Sfp PPTase inh
COc1cc(C(=O)NCCSc2c(-c3ccccc3)[nH]c3ccccc23)cc(OC)c1OC,5%,.,?,-7%[59 µM],-24%,.
CC(=O)OCC(=O)[C@@H]1CC[C@H]2[C@H]3CC[C@H]4C[C@@H](O)CC[C@]4(C)[C@@H]3C(=O)C[C@@]12C,.,.,.,2%[5.15 µM],.,?
CC[N+](C)(CC)CCOC(=O)C(O)(c1ccccc1)c1ccccc1,.,.,.,-37%[12.7 µM],.,16%
CC/C=C\C/C=C\C/C=C\C/C=C\C/C=C\CCCC(N)=O,.,.,.,.,.,-10%
N#Cc1cccc(NC(=O)N2CC[C@@]3(CCCN(C(=O)Oc4ccccc4)C3)C2)c1,.,.,.,6%[12.7 µM],.,1%
O=C(N/N=C1/CN2CCC1CC2)c1cccc(O)c1,2%,.,45µM*,10µM*,?,-16%
On1ccccc1=S,?,0%,3.5µM*,1.1µM*,-5%,.
CC(=O)OC[C@]12C[C@H](OC(=O)CC(C)C)C(C)=C[C@H]1O[C@H]1[C@H](O)[C@@H](OC(C)=O)[C@@]2(C)[C@]12CO2,.,.,.,.,.,10%
NC(CCP(=O)(O)O)C(=O)O (configuration not stated),.,.,.,-11%[59 µM],.,50µM*
O=c1c2ccccc2nc(/C=C/c2ccccc2O)n1-c1ccc(Br)cc1,24%,.,-29%,-2%[59 µM],-1%,.
Cc1cc(/C=C2\C(=O)NC(=O)N(c3cccc(Br)c3)C2=O)c(C)n1C,26%,-1%,-11%,22%[59 µM],4%,2%
CC(C)n1c(O)c(C2c3cc(Cl)ccc3Oc3[nH]c(=O)n(C(C)C)c(=O)c32)c(=O)[nH]c1=O (configuration not stated),9%,-9%,-16%,4.5µM*,-24%,28µM*
ClC1=CCC2CN(CCN3CCCCC3)CC2C1 (configuration not stated),23%,-2%,-8%,79µM*,5%,19%
O=C1CCCC2[C@@H]3CCCN4CCC[C@@H](CN12)C34 (some centres not stated),.,.,.,.,.,-12%
C=CCN1C(=O)NC(=O)/C(=C/c2cnc(SC)nc2)C1=O,-49%,2%,79µM*,?,4%,32µM*
CC(C)C[C@H]1C(=O)N2CCC[C@H]2[C@]2(O)O[C@](NC(=O)[C@@H]3C=C4c5cccc6[nH]c(Br)c(c56)CC4N(C)C3)(C(C)C)C(=O)N12 (some centres not stated),32%,-10%,0%,?,?,-19%
COc1cccc(NC(=O)c2ccc[n+](C)c2)c1,39%,.,?,40µM*,-25%,-1%
Cc1cccc(Cn2c(SCc3ccc(C(=O)NC4CCCCC4)cc3)nc3cccnc32)c1,-3%,.,-21%,?,-9%,.
COc1ccccc1[N+](=O)[O-],23%,4%,-11%,11%[0.501 µM],-4%,.
CN(CC(=O)Nc1ccc(N2CCOCC2)cc1)CC(=O)Nc1cccc(C#N)c1,-4%,1%,-29%,?,?,-1%
CC1=C(C(=O)O)N2C(=O)C(NC(=O)c3nn(C)cc3[N+](=O)[O-])C2SC1 (configuration not stated),3%,11%,?,3.5µM*,50µM*,4µM*
CC[C@H](C)[C@H](NC(=O)[C@@H]1CCCN1C(=O)[C@H](CCC(=O)O)NC(=O)[C@@H](NC(=O)[C@H](Cc1ccccc1)NC(=O)[C@@H]1CCCN1C(=O)[C@@H](N)Cc1ccc(O)cc1)C(C)C)C(=O)O,.,.,.,36%[59 µM],.,17%
COc1ccc(Cn2c(N)c(C(=O)NCc3ccco3)c3nc4ccccc4nc32)cc1,29%,6%,-16%,11%,-4%,45µM*
CCCCCC1C(=O)O[C@H](C)[C@@H](NC(=O)c2cccc(NC=O)c2O)C(=O)OC(C)C1OC(=O)CC(C)C (some centres not stated),.,.,.,.,.,17%
O=c1[nH]c(SCc2n[nH]c(=S)n2-c2ccccc2)nc2ccccc12,24%,.,7.9µM*,?,-10%,8%
SMILES,HP1b chromo inh,L3MBTL1 inh,JMJD2A Tudor inh,G9a block,BAZ2B inh,Sfp PPTase inh
O=C(O)CNC(=O)C(CS)Cc1ccccc1 (configuration not stated),12%,1%,-31%,-7%[59 µM],7%,0.79µM*
O=C(NC1C(=O)NNC1c1ccc(Cl)cc1)c1ccc(F)cc1 (configuration not stated),8%,-5%,-26%,?,-14%,-2%
CCN1/C(=C\C=C\C2=[N+](CC)c3ccccc3C2(C)C)C(C)(C)c2ccccc21,?,.,?,?,11µM*,?
CCOc1ccc(CN(CCc2ccc3c(c2)OCO3)Cc2cc(OC)ccc2O)cc1,?,.,22µM*,3.2µM*,?,.
COCCCOc1ccnc(CS(=O)c2nc3ccccc3[nH]2)c1C (configuration not stated),22µM*,.,35µM*,13µM*,?,50µM*
Cc1ccc(NS(=O)(=O)c2ccc(OCC(=O)N3CCN(C)CC3)cc2)cc1,18%,.,-10%,.,-12%,-1%
O=[N+]([O-])c1cc(S(=O)(=O)c2ccc(O)c([N+](=O)[O-])c2)ccc1O,?,10µM*,56µM*,?,50µM*,-2%
COc1ccc(Br)cc1C1SCC(=O)Nc2c1c(C)nn2-c1ccccc1C (configuration not stated),39%,.,10%,-10%[59 µM],-3%,.
C=C(C)Cn1c(-c2cccc([N+](=O)[O-])c2)n[nH]c1=S,11%,.,8.9µM*,13µM*,-16%,-15%
Cc1ccc(/C=C2/C(=O)NC(=O)N(CCc3ccc(F)cc3)C2=O)o1,23%,-6%,-23%,34%[0.501 µM],-30%,56µM*
Cc1ccc(CNCc2c(C(=O)O)n(Cc3ccccc3C)c3cc(C)ccc23)cc1,40%,.,-1%,-1%[59 µM],-1%,.
COc1ccccc1-n1c(-c2ccco2)n[nH]c1=S,28%,.,22µM*,22µM*,-1%,-24%
COc1ccccc1NC(=O)Oc1cccc(OC(=O)c2ccccc2)c1,25%,.,-13%,71µM*,-9%,7%
CNc1ccc2oc(C[C@H]3O[C@]4(CC[C@H]3C)O[C@H]([C@H](C)C(=O)c3ccc[nH]3)[C@H](C)C[C@H]4C)nc2c1C(=O)O,.,.,.,.,.,-10%
COc1cc(/C=C/C(=O)c2c(O)n(CCc3ccccc3)c(=O)[nH]c2=O)ccc1O,16%,1%,-9%,45µM*,11%,-18%
O=C1NC(=O)C(=Cc2ccc(N3CCN(C(=O)c4ccccc4)CC3)c([N+](=O)[O-])c2)C(=O)N1,?,.,40µM*,11µM*,?,28µM*
CCC(=NCc1cc(OC)cc(OC)c1)c1c(O)n(C)c(=O)n(C)c1=O,26%,.,-23%,-28%[59 µM],-5%,50µM*
CCOC(=O)[C@]12Cc3cc(OC)ccc3[C@H]1N(Cc1ccccc1)C(=O)c1ccccc12,38%,.,-12%,.,.,.
